# Unmarked numbers belong to inactive results.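 How the source made its calls: active = growth AUC significantly below the DMSO wells by Dunnett test; inactive = the rest.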
# System: Carnobacterium 1 (Carnobacterium gallinarum)
# Test: relative growth (AUC of 72 h growth curve relative to DMSO control, dAUC) (ratio); higher = more growth (less inhibition), active = hit call of the paper
# Conditions: 20 µM
# Experimental: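 Environmental bacterial isolates (Iceland stream sediment and Silwood Park soil) and whole stream-sediment communities were grown in LB from a 1:100 dilution with each pesticide at 20 µM (1% DMSO). A600 was read hourly for 72 h and the area under a spline-fitted growth curve (AUC) was computed. dAUC is the mean AUC of 3 biological replicates divided by the mean AUC of the DMSO controls. Significance was tested by Dunnett's test against the DMSO control.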
row,SMILES,relative growth
1,CC(C)(C)C(O)(CCc1ccc(Cl)cc1)Cn1cncn1 (stereo not given),0.864
2,COC(=O)NC(=S)Nc1ccccc1NC(=S)NC(=O)OC,0.745
3,Oc1ccccc1-c1ccccc1,0.744
4,CC(Oc1ccc(Oc2nc3ccc(Cl)cc3o2)cc1)C(=O)O (stereo not given),1.36
5,N#C/N=C1\SCCN1Cc1ccc(Cl)nc1,1.18
6,Cc1cc(C)nc(Nc2ccccc2)n1,1.1
7,COc1cccc(C(=O)NN(C(=O)c2cc(C)cc(C)c2)C(C)(C)C)c1C,0.863
8,CCOP(=S)(OCC)Oc1nc(Cl)c(Cl)cc1Cl,1.1
9,C/C(=N\C#N)N(C)Cc1ccc(Cl)nc1,1.32
10,Cc1cc(C)c(C2=C(OC(=O)CC(C)(C)C)C3(CCCC3)OC2=O)c(C)c1,1.01
11,CN(C)C(CSS(=O)(=O)O)CSS(=O)(=O)O,1.03
12,O=C(NCCc1ncc(C(F)(F)F)cc1Cl)c1ccccc1C(F)(F)F,0.905
13,CO/N=C(/C(=O)OC)c1ccccc1CO/N=C(\C)c1cccc(C(F)(F)F)c1,0.975
14,CC1(C)CON(Cc2ccccc2Cl)C1=O,0.914
15,CCCCCCCCCCCCNC(=N)N,0.0114 (active)
16,Cc1cccc2sc3nncn3c12,0.911
17,CCN(CC)c1nc(C)cc(OP(=S)(OC)OC)n1,1.07
18,O=[N+]([O-])/N=C1\NCCN1Cc1ccc(Cl)nc1,1.26
19,O=C1C=C(N(Cc2ccc(Cl)nc2)CC(F)F)CO1,1.06
20,CC(C)NC(=O)N1CC(=O)N(c2cc(Cl)cc(Cl)c2)C1=O,1.02

row,SMILES,relative growth
1,CC(C)OC(=O)C(C(=O)OC(C)C)=C1SCCS1,0.826
2,CC(Oc1ccc(Oc2ncc(C(F)(F)F)cc2Cl)cc1)C(=O)O (stereo not given),1.23
3,CC(C)(C)[C@@H](O)[C@H](Oc1ccc(Cl)cc1)n1cncn1,1.06
4,O=C(Nc1ccccc1-c1ccc(Cl)cc1)c1cccnc1Cl,0.968
5,CC1COC(Cn2cncn2)(c2ccc(Oc3ccc(Cl)cc3)cc2Cl)O1 (stereo not given),1.19
6,COC(=O)N(C(=O)N1CO[C@@]2(C(=O)OC)Cc3cc(Cl)ccc3C2=N1)c1ccc(OC(F)(F)F)cc1,1.15
7,CCOC(=O)CC(SP(=S)(OC)OC)C(=O)OCC (stereo not given),1.09
8,CN/C(=N\[N+](=O)[O-])NCc1cnc(Cl)s1,0.918
9,COP(=O)(OC)OC=C(Cl)Cl,0.961
10,CCCCC(C#N)(Cn1cncn1)c1ccc(Cl)cc1 (stereo not given),0.998
11,COP(=S)(OC)Oc1ccc(SC)c(C)c1,1.08
12,Cc1c(COC(=O)[C@@H]2[C@H](/C=C(\Cl)C(F)(F)F)C2(C)C)cccc1-c1ccccc1 (racemic),1.17
13,CCc1cccc(C)c1N(C(=O)CCl)[C@@H](C)COC,1.04
14,Fc1ccc([C@]2(Cn3cncn3)O[C@H]2c2ccccc2Cl)cc1 (racemic),0.995
15,N#Cc1cc(Br)c(O)c(Br)c1,1.05
16,Nc1c(Cl)c(F)nc(OCC(=O)O)c1Cl,1.23
17,CC[C@H](C)C1O[C@]2(C=C[C@@H]1C)C[C@@H]1C[C@@H](C/C=C(\C)[C@@H](O[C@H]3C[C@H](OC)[C@@H](O[C@H]4C[C@H](OC)[C@H](NC)[C@H](C)O4)[C@H](C)O3)[C@@H](C)/C=C/C=C3\CO[C@@H]4[C@H](O)C(C)=C[C@@H](C(=O)O1)[C@]34O)O2 (stereo not given in full),0.609
18,CCCCc1c(C)nc(NCC)nc1OS(=O)(=O)N(C)C,0.861
19,OC(Cc1ccccc1Cl)(Cn1nc[nH]c1=S)C1(Cl)CC1 (stereo not given),0.829
20,N#Cc1c[nH]cc1-c1cccc2c1OC(F)(F)O2,1.07
